Drawing on ChEMBL document CHEMBL3433997, “St. Jude Leishmania screening dataset” (2016), this text covers inhibition for 36 compounds.

Holding throughout (type): functional
For test [1], the target named is Solute carrier family 2, facilitated glucose transporter member 1 (Homo sapiens) (UniProt P11166). As to the kind of experiment: ST_JUDE_LEISH: Cytotoxicity at 2uM final concentration against transgenic Leishmania Mexicana promastigotes LmGLUT1 that are glucose transport deficient and complemented with the human glucose transporter GLUT1. Activity is measured by DNA content using SYBR green in vitro.
Solute carrier family 2, facilitated glucose transporter member 1 (Homo sapiens), sequence (P11166 whole entry): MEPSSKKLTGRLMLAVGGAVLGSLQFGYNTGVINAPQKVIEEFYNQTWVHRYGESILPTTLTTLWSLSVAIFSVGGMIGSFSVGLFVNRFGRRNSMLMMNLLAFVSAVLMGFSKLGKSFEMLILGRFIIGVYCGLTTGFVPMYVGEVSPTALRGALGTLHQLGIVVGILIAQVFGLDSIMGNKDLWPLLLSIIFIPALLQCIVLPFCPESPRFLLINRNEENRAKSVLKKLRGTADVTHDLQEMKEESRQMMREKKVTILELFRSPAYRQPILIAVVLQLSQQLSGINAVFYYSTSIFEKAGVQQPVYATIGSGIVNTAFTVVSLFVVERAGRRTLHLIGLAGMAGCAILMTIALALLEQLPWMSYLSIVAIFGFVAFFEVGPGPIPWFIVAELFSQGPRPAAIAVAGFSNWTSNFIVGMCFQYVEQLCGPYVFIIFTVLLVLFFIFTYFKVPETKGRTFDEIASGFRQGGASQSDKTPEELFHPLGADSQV

The target in test [2] is Hexose transporter 1 (Plasmodium falciparum) (UniProt O97467). In words: ST_JUDE_LEISH: Cytotoxicity at 2uM final concentration against transgenic Leishmania Mexicana promastigotes LmPfHT that are glucose transport deficient and complemented with the Plasmodium falciparum hexose transporter. Activity is measured by DNA content using SYBR green in vitro.
The target in test [3] is Glucose transporter (Leishmania mexicana) (UniProt O61059). As to the kind of experiment: ST_JUDE_LEISH: Cytotoxicity at 2uM final concentration against transgenic Leishmania Mexicana promastigotes LmGT2 that are glucose transport deficient and complemented with the L. Mexicana glucose transporter 2. Activity is measured by DNA content using SYBR green in vitro.

One may read the inhibition as the relative decrease from the control value, in per cent. As for `O=c1[nH]c2c(cc1CNC1CCCCC1)c(-c1cccc(F)c1)nn2-c1ccccc1`, the inhibition in test [1] is 1.69%; in test [2], 0.38%; in test [3], -3.71%.

As for `CN1CCN(c2ccc(-c3cc(-c4cc(F)c(F)c(F)c4)cnc3N)cc2)CC1`, the inhibition in test [1] stood at 4.36%; in test [2] it was 1.8%; in test [3], 0.2%.

`N#Cc1ccc(CN2CCC(Oc3ccc(NC(=O)c4cccs4)cc3)CC2)cc1`: the inhibition in test [1] is -0.02%; in test [2], 1.99%; in test [3] it was 4.28%.

As to `O=c1cc(NCCC(CNCc2cc3ccccc3o2)NCc2cc(Br)cc(Br)c2)[nH]c2ccccc12` (stereo not drawn), the inhibition in test [1] worked out at 0.2%; in test [2], 0.33%; in test [3], 2.33%.

With `COc1cc(CCCOc2c(N)nc(N)nc2N)cc(OC)c1OC`, the inhibition came out at 4.82% in test [1], 3.75% in test [2] and 3.79% in test [3].

On to `Clc1ccc(-c2cnc3ccc(NCc4ccncc4)nn23)cc1`, for which the inhibition was 2.08% in test [1], 0.84% in test [2] and -0.5% in test [3].

Take `NC1=NC(c2ccccc2)(c2ccccc2)C(=O)N1CCCCc1ccccc1`: the inhibition in test [1] was -0.67%; in test [2], 0.44%; in test [3], -1.44%.

`Cc1cc(N2CCN(C(=O)OC(C)(C)C)CC2)ccc1N`: the inhibition in test [1] is 6.77%; in test [2], 8.78%; in test [3] it was 7.39%.

Take `O=C(NCC1CCC(C(=O)O)CC1)c1ccc(/C=C/C(=O)N2CCc3ccccc3C2c2ccc3c(c2)OCO3)cc1` (stereo not drawn): the inhibition in test [1] was -0.02%; in test [2] it was 1.62%; in test [3] it was 0.31%.

Turning to `CC(C)COc1ccc2ccccc2c1CNCCCCCCNCc1c(OCC(C)C)ccc2ccccc12`, the inhibition was 86.6% in test [1], 88.5% in test [2] and 27.7% in test [3].

For the compound `O=C(NCCCCN1CCCC2c3cccc(O)c3CCC21)c1ccc(-c2ccccc2)cc1` (stereo not drawn), the figures for the inhibition in test [1], in test [2] and in test [3] were 0.9%, -0.26% and -0.23%, respectively.

Consider `COc1nc2c(CCN3CC[C@H](NCc4cc(C#N)c5c(c4)OCCO5)[C@H](O)C3)ccnc2cc1F`, for which the inhibition in test [1] came out at 14.4%; in test [2], 18%; in test [3], 3.29%.

On to `Cc1noc(C)c1-c1cccc(CNCc2ccc(-c3ccc(-c4nc5cc(F)ccc5[nH]4)cc3)cc2)c1`, for which the inhibition worked out at 8.14% in test [1], 6.89% in test [2] and 3.46% in test [3].

Turning to `COC(=O)c1c(C#N)c(OC)cc(O)c1CSC[C@@H](CN1CCCCC1)Nc1nc(-c2ccc([N+](=O)[O-])cc2)cs1`, the inhibition in test [1] was -0.16%; in test [2], -0.29%; in test [3] it was 0.57%.

On to `CC[C@H](C)CNC(=O)c1ccnc(-c2ccc(CN3CCC(N4CCCC4)CC3)cc2)c1`, for which the inhibition worked out at 1.51% in test [1], 0.38% in test [2] and 0.35% in test [3].

Consider `Cc1ccc(NC(=O)c2ccc(CN3CCCN(Cc4cccc(O)c4)CC3)cc2)cc1F`, for which the inhibition came out at 7.81% in test [1], 6.4% in test [2] and 6.83% in test [3].

In the case of `N#Cc1ccc2c(c1)CCN(CCC1CCC(NC(=O)Nc3ccnc4ccccc34)CC1)C2` (stereo not drawn), the inhibition in test [1] was found to be 4.82%; in test [2] it was 3.39%; in test [3], 1.75%.

Consider `FC(F)(F)c1cccc(C=NNc2nc3ccccc3[nH]2)c1`, for which the values for the inhibition in test [1], in test [2] and in test [3] were 10.7%, 8.25% and 5.13%, respectively.

With `CN(C(=O)Nc1ccc(C(F)(F)F)cc1)C1CCN(CCCCCNC(=O)/C=C/c2ccc(Cl)c(Cl)c2)CC1`, the inhibition in test [1] is 4.18%; in test [2], 2.6%; in test [3] it was 0.47%.

In the case of `O=C(/C=C/c1ccc(Cl)c(Cl)c1)NCCCCCN1CCC(NC(=O)Nc2cc(Cl)nc(Cl)c2)CC1`, the inhibition in test [1] is 1.28%; in test [2], -0.18%; in test [3] it was 0.44%.

In the case of `CC(C)CCN(Cc1cncn1Cc1cccc(Cl)c1)C(=O)c1cncc(-c2ccccc2)c1`, the inhibition in test [1] stood at 5.13%; in test [2], 6%; in test [3] it was 5.78%.

As for `CCCN(CCC)CCCNc1ccc(C(=O)Nc2ccc(C)c(F)c2)cc1[N+](=O)[O-]`, the results for the inhibition in test [1], in test [2] and in test [3] were 76.3%, 74.6% and 74%, respectively.

In the case of `CCNc1cc(C(=O)N[C@@H](Cc2ccccc2)[C@H](O)CNC(C)(C)Cc2cccc(Cl)c2)cc(N2CCCCS2(=O)=O)c1`, the inhibition worked out at 5.21% in test [1], 1.94% in test [2] and 6.82% in test [3].

As to `COc1ccc2ncc(F)c(CCN3C[C@H](CNCc4cc(C#N)c5c(c4)OCCO5)[C@H](O)C3)c2n1`, the inhibition in test [1] turned out to be 7.97%; in test [2], 8.03%; in test [3], 1.91%.

As for `CN1CCCc2ccc(NC(=O)c3cc(-c4ccc(Cl)cc4)cs3)cc2C1`, the inhibition was determined as 1.97% in test [1], 4.89% in test [2] and 1.2% in test [3].

Consider `COc1cc([N+](=O)[O-])ccc1NC(=O)Nc1ccc(OC(F)(F)F)cc1`, for which the inhibition was 1.06% in test [1], 2.37% in test [2] and -2.01% in test [3].

With `CC(C)(C)c1ccc(CN2CCC(NC(=O)c3ccc(-c4cccc(C(F)(F)F)c4)s3)CC2)cc1`, the inhibition is 1.56% in test [1], -0.78% in test [2] and -5.64% in test [3].

Take `Cc1cccc(Nc2nc(NCCCCN)nc3cc[nH]c(=O)c23)c1`: the inhibition in test [1] is 6.92%; in test [2], 6.97%; in test [3], 4.49%.

On to `Cc1cc(NCCCCCCN)nc(Nc2ccc(Cl)cc2)n1`, for which the inhibition in test [1] was 5.87%; in test [2], 5.27%; in test [3] it was -0.67%.

On to `CC(C)CCN(Cc1cncn1Cc1ccccc1F)C(=O)c1cncc(-c2ccccc2)c1`, for which the inhibition in test [1] turned out to be 2.26%; in test [2], 5.35%; in test [3], 3.59%.

As for `CN(C(=O)/C=C/c1ccccc1F)C1CCN(CCCCCNC(=O)/C=C/c2ccc(Cl)c(Cl)c2)CC1`, the results for the inhibition in test [1], in test [2] and in test [3] were 5.19%, 4.23% and 5.34%, respectively.

Consider `CC(=O)Nc1ccc(C(=O)Nc2cccc(-c3ccc(-c4nc5ccccc5[nH]4)s3)c2)cn1`, for which the results for the inhibition in test [1], in test [2] and in test [3] were 4.38%, 1.07% and 5.88%, respectively.

For `O=C(Nc1ccccc1F)NC1CCN(c2ccnc(Nc3ccc(F)cc3)n2)C1` (stereo not drawn), the inhibition in test [1] was found to be 0.46%; in test [2], 0.72%; in test [3], 0.81%.

Consider `Cc1ccc(NC(=O)Nc2ccc(Cn3ncc(N4CCCNCC4)c(Cl)c3=O)cc2)cc1`, for which the inhibition in test [1] was determined as 2.01%; in test [2] it was 4.54%; in test [3], 1.32%.

With `N#Cc1ccc2c(c1)CCN(CCC1CCC(NC(=O)c3cc4ccc(Br)cc4[nH]3)CC1)C2` (stereo not drawn), the inhibition in test [1] came to 1.19%; in test [2], 0.57%; in test [3], 1.16%.

As for `COc1cccc2sc(Nc3nc(-c4ccccn4)cs3)nc12`, the values for the inhibition in test [1], in test [2] and in test [3] were 0.13%, 1.96% and 2.52%, respectively.
